Compound activity (PubChem)
An excerpt weighted towards active compounds, which were near 0.97% of everything screened.
Eya2 phos inh: blocks the phosphatase activity of human Eya2. O00167. recombinant Eya2, OMFP fluorescence dephosphorylation (OMFP is methylfluorescein phosphate). Potency, µM (series often up to 76.9 µM), usual class: inhibitors. 330,000 tested, 0.006% active; active means well fitted inhibition curve with a large enough effect; inconclusive means small, poorly fitted or top-dose-only effect, or effect the other way
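Eya2 protein (added as 0.2 uM solution) was preincubated with compound for 10 min at ambient temperature in 50 mM HEPES pH 7.5, 50 mM NaCl, 5 uM MgCl2, 0.05% BSA, 1 mM DTT. OMFP (added at 50 uM) then reacted 10 min; fluorescence read at 485/525 nm.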
CCT modulator: modulators of cytosolic chaperonin (CCT/TRiC) activity | purified chaperonin ATPase assay, HTRF ADP detection, 30 min | activity change, % (test concentration not listed), hits read low | 360,000 tested, 0.3% active | AID 651819; in the data active means activity change below about -30%
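We incubate TRiC, 40 or 20 nM final, with library compounds at 76 uM and 10 uM ATP for 30 min at 37 °C. ADP formed is detected with Transcreener HTRF reagents after 30 min at room temperature.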
PI4K2A inh: blocks human PI4K2A kinase activity | Q9BTU6 | purified PI4K2A, ADP-Glo luminescence, 1 h; hits give low values | activity change, negative = inhibition, % at 76.9 µM | 420,000 tested, 0.13% active | AID 1346378; in the data active means activity change below about -50%; inconclusive means mostly about -30% to -49%
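PI4K2A activity was measured by ADP-Glo luminescence: enzyme (4 ug/mL stock) and phosphatidylinositol (1.2 mM stock) in Tris pH 7.5/MgCl2/EGTA/Triton X-100 buffer were reacted with ATP (300 microM stock) for one hour at ambient temperature.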
Six1-Eya2 blk: Six1/Eya2 interaction inhibition; Q15475+O00167; AlphaScreen GST-Six1/His-Eya2 binding, biochemical; hits give low values; activity change, % (test concentration not listed); 360,000 tested, 0.56% active
Target sequence (O00167 whole entry, looked up): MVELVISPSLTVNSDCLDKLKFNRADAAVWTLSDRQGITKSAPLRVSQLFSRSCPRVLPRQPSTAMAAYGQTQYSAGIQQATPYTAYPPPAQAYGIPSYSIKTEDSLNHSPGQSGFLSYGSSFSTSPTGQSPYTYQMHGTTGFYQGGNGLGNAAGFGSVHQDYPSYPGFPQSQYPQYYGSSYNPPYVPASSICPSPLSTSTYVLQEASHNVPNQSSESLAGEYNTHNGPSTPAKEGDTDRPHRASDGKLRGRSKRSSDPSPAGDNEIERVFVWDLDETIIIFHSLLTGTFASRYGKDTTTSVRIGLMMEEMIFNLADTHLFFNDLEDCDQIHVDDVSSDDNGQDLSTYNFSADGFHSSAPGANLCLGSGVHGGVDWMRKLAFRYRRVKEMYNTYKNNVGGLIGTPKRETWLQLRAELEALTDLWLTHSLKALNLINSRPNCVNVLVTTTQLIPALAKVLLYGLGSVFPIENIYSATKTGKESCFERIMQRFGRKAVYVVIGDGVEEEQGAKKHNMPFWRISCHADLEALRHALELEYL
Target sequence (Q15475 whole entry, looked up): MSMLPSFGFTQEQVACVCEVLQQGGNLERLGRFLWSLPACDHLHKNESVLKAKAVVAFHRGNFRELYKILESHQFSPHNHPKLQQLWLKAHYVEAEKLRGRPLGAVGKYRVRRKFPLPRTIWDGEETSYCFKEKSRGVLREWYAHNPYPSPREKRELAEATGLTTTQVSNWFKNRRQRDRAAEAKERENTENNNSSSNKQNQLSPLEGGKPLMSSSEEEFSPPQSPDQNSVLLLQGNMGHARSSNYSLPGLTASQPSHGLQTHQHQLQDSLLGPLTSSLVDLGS
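GST-Six1 + His-Eya2 (5X stock: 250/500 nM); Tris pH 8.0, 300 mM NaCl, 0.05% BSA, 0.02% Tween 20; GSH donor/Ni acceptor beads; 1 h 37 °C dark; AlphaScreen readout.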
CtBP-E1A inh: CtBP/E1A binding inhibition; 340,000 tested, 0.49% active; activity change, % (no concentration beside the values); AID 651724; AlphaScreen GST-E1A/His-CtBP binding, 1536-well; hits give low values
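AlphaScreen with 125 nM GST-E1A and 125 nM His-CtBP (5X stocks) in Tris pH 8.0, 300 mM NaCl, BSA, Tween 20, TCEP. Compounds preincubated 2 h at 37 deg C, then glutathione donor/nickel acceptor beads added for 1 h at 37 deg C in dark.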
A number is an active result; n = inactive; u = inconclusive; x = no result given. Unless noted, no stated cut-off is given here; in the data, active means activity change below about -65%; inconclusive means mostly about -30% to -63%; inactive means weaker than that.

SMILES	Eya2 phos inh	CCT modulator	PI4K2A inh	Six1-Eya2 blk	CtBP-E1A inh
Cc1ccc(-c2nc3ccc(Cl)cc3n2OC(C)C(=O)O)cc1 (configuration not stated)	n	-55.3	n	n	n
Cn1cnc(S(=O)(=O)N2CCN(c3ccccc3)CC2)c1	n	-78	n	n	x
COc1cc2nc(CN(C)Cc3nc4ccccc4c(=O)[nH]3)[nH]c(=O)c2cc1OC	n	n	n	-66	-66
Cc1ccc(-c2nc3n(n2)Cc2ccccc2-3)cc1	n	n	u	n	n
O=C(COc1cccc(F)c1)Nc1nc(-c2ccccn2)cs1	x	n	n	-77	u
CCOc1ccc2noc3c2c1C(=O)c1ccccc1-3	u	n	n	n	n
Cc1cccc(CSc2cn(CC(=O)N3CCCC3)c3ccccc23)c1	x	x	n	x	x
O=C(Oc1ccc2c(c1)OCC2=O)c1ccccc1	n	n	n	-71	n
CCCCc1ccc(NC(=O)Nc2cc(C)nn2C)cc1	n	-111	n	n	n
CN1CCN(C(c2ccc(Cl)cc2)c2cc(Cl)c3cccnc3c2O)CC1 (configuration not stated)	n	n	n	u	-80
Clc1ccccc1CN(Cc1ccco1)Cc1nnnn1C1CCCC1	n	-70	n	n	n
CCC(=O)NC(c1cc(Cl)c2cccnc2c1O)C(C)C (configuration not stated)	n	x	n	x	x
COc1ccc(-c2cn3c(n2)sc2cc(C(=O)NC4CCCc5ccccc54)ccc23)cc1 (configuration not stated)	x	x	n	x	x
CC(=O)NC(c1ccco1)c1ccc2cccnc2c1O (configuration not stated)	n	n	n	-93	-97
COc1ccccc1C(=O)COC(=O)Cn1[nH]c(=O)c2ccccc2c1=O	n	-31	n	n	n
COc1cc2c(cc1OC)-c1c(OC)c(OC)cc3ccnc(c13)C2=O	n	n	n	u	-71
COc1ccc(CNC(=O)C(NC(C)=O)C(=O)Nc2ccc(C(C)C)cc2)cc1 (configuration not stated)	n	-41	n	n	n
COc1cc(C(=O)Nc2cccc(C)c2C)ccc1OCC(=O)N1CCOCC1	n	-34	n	n	x
C#CCNC(=O)C[C@H]1C[C@@]2(C(=O)OC)C(=C[C@H](C3CCCC3)O[C@@H]2C)N(Cc2cccc3ccccc23)C1=O	x	x	n	x	x
c1ccc(-c2nc(NCc3ccco3)c3ccccc3n2)nc1	n	n	n	-81	-81
Cc1ccc(CNc2ccc(N3CCOCC3)cc2)cc1	n	n	n	u	n
CCS(=O)(=O)N1CCc2cc(C(=O)Nc3cccc(NC(C)=O)c3)ccc21	x	x	n	x	x
CCOC(=O)c1c(-c2ccccc2)csc1NC(=O)c1nc(S(=O)(=O)CC)ncc1Cl	x	x	n	x	x
O=S1(=O)N=C(N(CCO)/N=C/C=C/c2ccccc2)c2ccccc21	n	n	n	-85	-89
O=C(COC(=O)/C=C/c1ccc(OC(F)F)cc1)NC1CCCC1	n	-117	n	n	n
SMILES	Eya2 phos inh	CCT modulator	PI4K2A inh	Six1-Eya2 blk	CtBP-E1A inh
Cc1ccc(C(=O)Nc2nc3nc(C)cc(=O)n3[nH]2)cc1	x	x	n	x	x
O=C(CSc1nc(-c2ccccc2)nc2c1Cc1ccccc1O2)Nc1ccc(C(=O)O)cc1	n	n	n	-80.5	n
COc1cc(C)c2sc3ccccc3c(=O)c2c1NCCN(C)C	x	n	n	-75	n
CC(C)(C)c1ccc(C(=O)Oc2ccc3c(c2)OCC3=O)cc1	n	n	n	n	n
C[C@]1(Cn2ccnn2)[C@H](C(=O)O)N2C(=O)C[C@H]2S1(=O)=O	x	x	n	x	x
CN(/N=C/c1ccncc1)C1=NS(=O)(=O)c2ccccc21	n	n	n	-88	-86
CN(C)c1nc(-c2ccccc2)ncc1S(=O)(=O)c1ccccc1	n	-32	n	n	n
Cc1ccccc1-n1nc2c(c1NC(=O)C(C)(C)C)CS(=O)(=O)C2	n	-43.0	n	n	n
Cc1ccc(-n2nnc(-c3nccn3C)n2)cc1	n	n	-53	n	n
Cc1ccc(NC2=C([N+](=O)[O-])CS(=O)(=O)C2)cc1	n	n	n	n	n
CC(C)C(=O)Nc1cccc(C2CN3CCSC3=N2)c1 (configuration not stated)	x	x	n	x	x
COc1ccc(C(=O)NCCNC(=O)c2ccccn2)cc1	n	n	n	n	n
O=C(N/N=C/c1cccs1)c1ccc2ccccc2c1	n	n	n	n	n
O=C(Nc1nccs1)c1ccc(CSc2nnnn2-c2ccccc2)cc1	n	n	n	-68	-79
Cc1ccc2c(c1)N(C(=O)N1CCC(C(=O)NCCc3ccc(Cl)cc3)CC1)CC(C)O2 (configuration not stated)	x	x	n	x	x
COc1cc2c(cc1OC)-c1cc(Nc3cccc(F)c3)nc(=O)n1CC2	n	n	n	-79.0	n
CCCNC(=O)C1CCN(S(=O)(=O)c2ccc3nc4c(c(C(=O)O)c3c2)CCCCC4)CC1	n	n	n	n	n
Cc1cc2nc(-c3ccc[nH]c3=O)n(Cc3ccc(F)cc3)c2cc1C	n	n	n	n	n
Cc1cccc(CCNC(=O)c2cnc3c(C)cccn3c2=O)c1	x	x	n	x	x
O=C(NN=Cc1cccc(O)c1O)c1ccccc1	x	n	n	-90	-91
CCCCN(C)C(=O)CN1C(=O)C2CCCCN2C(=O)c2ccccc21 (configuration not stated)	x	x	n	x	x
CC(=O)n1cc(C2C(=O)CCCC2=O)c2ccccc21	n	n	n	n	n
NC(c1csc(Nc2ccccn2)n1)C1CCCCC1 (configuration not stated)	x	n	n	u	-80
CN(C)S(=O)(=O)n1cc(/C=C(\NC(=O)c2ccccc2)C(=O)N2CCCC2)c2ccccc21	n	n	n	n	x
O=C(N/N=C/c1cn(-c2cccs2)nc1-c1ccccc1)c1ccccc1Br	n	n	n	n	n
SMILES	Eya2 phos inh	CCT modulator	PI4K2A inh	Six1-Eya2 blk	CtBP-E1A inh
O=C(CSc1nc(-c2ccc(F)cc2)nc2c1Cc1ccccc1O2)Nc1ccc(C(=O)O)cc1	n	n	n	n	n
COc1cc(OC)cc(C(=O)NNC(=O)c2ccccn2)c1	n	n	n	-92	-90
CNC(=S)N=Nc1c(O)[nH]c2ccccc12	n	n	n	-69.7	-69.1
O=C(N/N=C\c1ccc(Sc2ccccn2)o1)c1cccc(Br)c1	3.2µM	n	n	u	n
CC(C)c1ccc(NC2CCCN(C(=O)CCN3CCCC3=O)C2)cc1 (configuration not stated)	n	-34	n	n	n
COc1cccc(C(=O)Nc2c(C)n[nH]c2C)c1	n	-75	n	n	n
COc1cccc(NC(=O)CCC(=O)Nc2cc(OC)c(NC(=O)c3cccs3)cc2OC)c1	n	n	n	-68.6	-82.2
